Experimental data from ChEMBL document CHEMBL4513216, “Probing the Open Global Health Chemical Diversity Library for Multistage-Active Starting Points for Next-Generation Antimalarials” (ACS Infect Dis, 2020).
Hit rate of the full screen: of about 68,000 compounds, about 2,700 (4%) showed an effect of 50% or more. The entries come from a sample that favours strong results as a whole.

System: Plasmodium berghei
Assay: Screen against P. berghei liver stage (PbLuc), transformed with Luciferase, at 2uM
Assay type: functional, HepG2
Details: tested at 2 uM

| Compound | INHIBITION |
| --- | --- |
| Cc1ncccc1-c1cc2cccnc2n1CCCNC(=O)C(C)(C)C | 24.98% |
| CCc1n[nH]c(C(=O)NCCn2ccnc2C)c1C | 57.34% |
| CN(Cc1nnc(C2CC2)o1)C1CCCN(c2cccnn2)C1 (stereo not drawn) | -15.05% |
| CC(=O)NCC(=O)N1CCCC2(CCC(=O)N(CCc3c[nH]cn3)C2)C1 (stereo not drawn) | -53.74% |
| O=C([C@@H]1CCCN1c1nccc(Nc2ccccc2)n1)N1CCCCC1 | -16.43% |
| O=S(=O)(N1CCCC1)N1CC(c2ccnc(Nc3ccccn3)n2)C1 | 17.72% |
| Cc1cc(=O)n(C)cc1NC(=O)CC1CCC1 | -54.44% |
| CCCc1cnc(C)nc1N1CCC(Cc2cccc(C(N)=O)c2)C1 (stereo not drawn) | -9.75% |
| Cc1nc(CN(C)C2CCN(CCCc3ccccc3)C2)no1 (stereo not drawn) | 16.25% |
| Cc1nc(C2CCCN2CCCc2nc3ccccc3o2)no1 (stereo not drawn) | 17.19% |
| CC(Cn1cccn1)C(=O)N1CCC(Nc2cccnn2)CC1 (stereo not drawn) | 57.23% |
| Cc1cccc(CN2CCCC2c2cccc(CCC(=O)O)n2)c1 (stereo not drawn) | -46.81% |
| Cc1nc(N(C)C)ncc1C(=O)NCCc1csc(-c2ccncc2)n1 | 40.05% |
| O=C(Cc1cccs1)N1CCOCC1c1ccccc1 (stereo not drawn) | -26.81% |
| CNC(=O)c1cc2c(nc1NCC(C)C)CCN(CC1CC1)CC2 | 57.85% |
| CS(=O)(=O)NCCNCc1ccc(Br)s1 | 21.24% |
| CCn1cc(CNCCNc2ncc(Cl)cc2Cl)cn1 | -30.98% |
| CN(C)CCNC(=O)CC1CCN(c2cccnn2)CC1 | -36.94% |
| CO[C@H]1CC[C@H]2[C@H]1OCCN2C(=O)C1=CCCC1 | 28.81% |
| CCO[C@@H]1CO[C@@]2(CCCN(S(=O)(=O)c3ccccc3)C2)C1 | 32.66% |
| c1ccc(OC2CCCC2)c(CNC2CCc3ncnn3C2)c1 (stereo not drawn) | -12.48% |
| c1cncc(CN2CCCn3nnc(COCC4CC4)c3C2)c1 | 34.37% |
| CCOCCCNC(=O)C1(C)CCC(=O)N1c1ccccc1OC (stereo not drawn) | -15.25% |
| CCc1ccc2c(c1)C(CCNC(=O)Cc1ccc(F)cc1)C(=O)N2 (stereo not drawn) | 33.22% |
| O=C(CN1CCc2cncnc2C1)N1CCc2sccc2C1 | -27.59% |
| CC(C)NC(=O)CC1COC2(CCN(Cc3ccco3)CC2)C1 (stereo not drawn) | 43.58% |

| Compound | INHIBITION |
| --- | --- |
| CCN1C[C@H]2CCN(C(C)=O)CC[C@H]2S1(=O)=O | 59.49% |
| COCCN1CCN(c2cccc(C)n2)Cc2ccc(C)nc21 | -21.77% |
| COc1ccc(-c2noc(CN3CCN(c4cnccn4)CC3)n2)cc1 | 32.88% |
| CC(=O)N1CC[C@H]2OCC[C@@]2(C(=O)NCCc2ccccn2)C1 | 7.55% |
| O=C1NCC(C(=O)Nc2ncc(Cc3ccc(F)cc3)s2)N1 (stereo not drawn) | 21.39% |
| Cc1ccc(OCCC(=O)N2CCC(c3nncn3C)CC2)c(C)c1 | 7.74% |
| Cc1cc(C(F)(F)F)nc(CNC(=O)C2CCCCCN2C)n1 (stereo not drawn) | 20.77% |
| CC(C)(C)c1cnc(CNc2cccc(Cn3cnnc3)c2)o1 | -3.4% |
| Cc1ccc(NC2CCN(C(=O)COCC3CC3)CC2)nn1 | 15.28% |
| CCc1ncncc1C(=O)N1CCN(Cc2ccsc2)CC1 | -45.83% |
| Cc1noc(CNc2ccccc2N2CCCCC2)n1 | -11.41% |
| CC(CNC(=O)c1nnn(-c2ccccc2)c1C(F)(F)F)N(C)C (stereo not drawn) | -10.14% |
| COCCNC(=O)N1CCN(C(=O)Cc2ccccc2F)CC1 | 1.06% |
| Cc1ccc(S(=O)(=O)NCCNC(=O)c2cncnc2C)cc1 | 55.25% |
| CC(C)OCCN1CCC(C(=O)c2cc(F)ccc2F)CC1 | 50.76% |
| Cc1cc(C)n2ncc(CN3CCC(n4cc(CCO)nn4)CC3)c2n1 | 31.51% |
| CCC(CC)n1nc(C)cc1NC(=O)CC1CCOCC1 | -28.5% |
| O=C(Nc1ccc(Cl)cc1)c1nn(C2CCS(=O)(=O)C2)c2c1CCCC2 (stereo not drawn) | 14.16% |
| c1cncc(COCC2CN(Cc3ccsc3)Cc3ccnn3C2)c1 (stereo not drawn) | -10.99% |
| CCc1nnc2n1CCN(C(=O)c1cc3ccc(F)cc3nc1C)C2 | 54.85% |
| CC(C)c1ccc(OCCC(=O)N2CCC(C(N)=O)CC2)cc1 | 3.33% |
| O=c1[nH]nc2c(S(=O)(=O)N3CCCCC3)cccn12 | 6.33% |
| Cc1ccsc1CNC(=O)CSc1nnc[nH]1 | 5.98% |
| CC1(C)CNC(=O)c2nc(C3CCN(C(=O)C4CC4)CC3)[nH]c2C1 | 33.4% |
| Cc1cc(C)c(CNC(=O)NCc2cc(F)cc(F)c2)c(=O)[nH]1 | 23.42% |
| CCN(C(=O)Nc1nccs1)C(C)c1cccc(O)c1 (stereo not drawn) | -81.27% |

| Compound | INHIBITION |
| --- | --- |
| CC(C)N(C)Cc1cc(=O)n2c(n1)CN(C(=O)c1cnccn1)CCC2 | -14.64% |
| Cn1cc(C(=O)Nc2ccc3c(c2)CN(C(=O)C2CC2)CC3)nn1 | 0% |
| CC1CCN(Cc2c(C(C)C)[nH]c3ncccc23)CC1 | -9.61% |
| CSCCC(C)(O)CNS(=O)(=O)Cc1cccc(C)c1 (stereo not drawn) | -40.82% |
| CCOC1CCC2(CCN(C(=O)c3csnn3)CC2)c2ccccc21 (stereo not drawn) | 30.15% |
| NC(=O)N1CCCC1COC(=O)c1cc(F)ccc1F (stereo not drawn) | 61.91% |
| CCN1CCN(C)C(=O)C12CCN(Cc1cccc(C)c1)CC2 | 60.6% |
| CC(C)NC(=O)N1CCC2(CC1)[C@@H]1CN(C(=O)N(C)C)C[C@@H]1C(=O)N2C | 24.36% |
| Cn1cc(Br)c(=O)c(NS(=O)(=O)c2ccc(F)cc2)c1 | 55.04% |
| CCN(CC)C(=O)[C@@H]1C[C@@H](N)CN1C(=O)c1cc2c([nH]c1=O)CCC2 | 56.16% |
| CCCn1nccc1NC(=O)CN1CCc2c(nc(C(C)C)n2C)C1 | 56.12% |
| O=C1NC2(CCN(C(=O)c3ccccc3)CC2)CC1c1cccnc1 (stereo not drawn) | -51.9% |
| Cc1cc(N2CCCC2c2cc(Nc3cnccn3)nc(C)n2)ncn1 (stereo not drawn) | 43.23% |
| O=S(=O)(c1ccccc1F)N1CCCCC1c1cc[nH]n1 (stereo not drawn) | -16.62% |
| Cc1cccc(C2(CNC(=O)c3ccnc(N(C)C)c3)CCOCC2)c1 | -3.96% |
| CN(C)CCCN1CC2(CCN(C3CCCOC3)CC2)OC1=O (stereo not drawn) | 24.81% |
| CNC(=O)CCOC(=O)c1cccc(-n2ccc(C(F)(F)F)n2)c1 | 13.1% |
| CN(C)c1ccc(NC(=O)CN2CCS(=O)(=O)CC2)cn1 | 71.64% |
| N#Cc1cccnc1N1CCCN(C(=O)CCn2cccn2)CC1 | 41.76% |
| Cc1cc(C(=O)N2CCC(Nc3cccnc3)CC2)c(C)s1 | 22.36% |
| Cc1cnccc1N1CCCN(C(=O)CCCc2cn[nH]c2)CC1 | 9.17% |
| CN1CCC2(COCc3cnc(N4CCOCC4)nc32)C1 (stereo not drawn) | 18.97% |
| Cc1ccc(OCCN(C)S(=O)(=O)c2cnn(C)c2)cc1 | 31.54% |
| Cc1cc(C2CCCN(C(=O)CCc3cscn3)C2)n[nH]1 (stereo not drawn) | -0.13% |
| CC(NCC1CCN(CCO)CC1)c1cccnc1 (stereo not drawn) | -4.09% |
| N#Cc1ccc(CNC(=O)NC2CCN(CC(F)F)CC2)cc1 | -39.58% |

| Compound | INHIBITION |
| --- | --- |
| Cn1cc(C2CCCN2Cc2csc(Cc3ccccc3)n2)cn1 (stereo not drawn) | 3.48% |
| O=C(Cc1ccccc1)N1CCOC(c2nc(-c3ncccn3)no2)C1 (stereo not drawn) | 0.18% |
| c1ccc(-c2nc(CN3CCOC(Cn4cccn4)C3)co2)cc1 (stereo not drawn) | 62.13% |
| CN1CCc2ccc(NCc3cccs3)cc2C1=O | 50.59% |
| Cn1nc2c(cc1=O)CN(CCOc1ccccc1C#N)CC2 | -45.4% |
| CN(C)Cc1cn(-c2ccccc2C(=O)NCCC2CCCN2C)cn1 (stereo not drawn) | 16.43% |
| Cc1ccc(OCC(O)COC2CCOCC2)c(Cl)c1 (stereo not drawn) | -2.35% |
| CCc1nc(CN(C(C)=O)C2CCN(CCc3ccncc3)C2)no1 (stereo not drawn) | -21.22% |
| CC(C)N(C)S(=O)(=O)c1ccc2c(c1)CCN(C(=O)c1cscn1)C2 | -68.29% |
| COCCN1CC[C@@H]2OC(COCC(=O)N3CCCC3)CC[C@@H]21 (stereo partly drawn) | 51.05% |
| CCC[C@@H]1CN(Cc2cnc(-c3cccs3)nc2)C[C@H]1C(=O)O | -9.03% |
| O=c1c(NCc2ccco2)c(NCC(O)CN2CCOCC2)c1=O (stereo not drawn) | 53.33% |
| CCN(c1ccc(C(=O)N2CCCC(C)C2)cc1)S(=O)(=O)CC (stereo not drawn) | -2.82% |
| CC(=O)N1CCC2(CC1)CN(C(C)=O)CC21CCNC1=O (stereo not drawn) | 24.36% |
| CC(C)N1CC[C@H]2[C@H](C[C@@H](Cn3cncn3)N2c2nccs2)C1 | 27.61% |
| CN(C[C@H]1CN2CC[C@H]1C[C@@H]2CNC(=O)c1ccco1)c1ccccc1 | 65.7% |
| CCn1nc(CC(C)C)cc1C(=O)NCC(F)(F)F | 1.04% |
| Cc1ccc(C(=O)NCCCNS(C)(=O)=O)cc1-n1cccc1 | 54.49% |
| CCOCCCNC(=O)C1(C)CCC(=O)N1c1ccccc1F (stereo not drawn) | 19.99% |
| COc1cccc(OCCc2cncc(C(N)=O)c2)c1 | -18.52% |
| CN1CC2(CCN(S(=O)(=O)C3CC3)CC2)c2ccccc21 | 13.26% |
| Cc1ccc(CN2CCCC23CCN(S(=O)(=O)c2ccccc2)C3)o1 (stereo not drawn) | -30.74% |
| Cc1cnc(NC(=O)c2ccc(-n3ncc(C#N)c3N)cc2)s1 | -50.69% |
| CCOCC1CCN(C(=O)C(c2ccccc2F)N(C)C)CC1 (stereo not drawn) | -45.44% |
| O=C([C@H]1C[C@@H]2CCN(C3CCOCC3)C[C@H]2O1)N1CCCC1 | 18.65% |
